RE007 growth inh: less growth of the S. pombe RE007 Vpr strain; S. pombe RE007 Vpr strain, BacTiter-Glo ATP luminescence, 24 h; Potency, µM (top dose mostly 92.2 µM), inactives show top-dose activity change, negative = less growth, hits mostly inhibitors; 360,000 tested, 0.21% active; active = well fitted falling curve with a large enough effect; inconclusive = small, poorly fitted or top-dose-only effect; inactive = no such curve, though single readings can be large or run the other way; note: potency is the fitted concentration of half-maximal effect; % is set by controls: 0 for no effect and ±100 for the full control effect; nearly all actives have a fitted effect of over 50% in size
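Fission yeast strain RE007, carrying one chromosomally integrated HIV-1 vpr copy, was seeded at OD 0.01 in PMG+AL medium with 23 nL pinned compound. After 24 h at 30 °C and 99% humidity, viability was read by BacTiter-Glo luminescence.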
Pf growth 96h: P. falciparum growth inhibition at 96 hour, primary screen for plastid delayed-death inhibitors. P. falciparum luciferase reporter growth, 96 h. Potency, µM (titrated, usually from 28.7 µM), for the others: at the highest dose activity change, negative = inhibition, actives largely listed as inhibitors. 320,000 tested, 6.9% active; active = well fitted inhibition curve with a large enough effect; inconclusive = small, poorly fitted or top-dose-only effect, or another doubt; inactive = no such curve, though single readings can be large or run the other way; note: potency is the fitted concentration of half-maximal effect; % is set by controls: 0 for no effect and ±100 for the full control effect
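P. falciparum expressing integrated firefly luciferase, in erythrocytes at 2% hematocrit, 0.05% parasitemia, incubated with compounds 96 h at 37 C, 5% CO2. Growth inhibition read as loss of luminescence; two-generation exposure targets delayed-death apicoplast inhibitors.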
SARS PLpro yeast-1: inhibitors of SARS-CoV papain-like protease in yeast | Potency, µM (titrated, usually from 32.9 µM), for inactives: at the top dose activity, positive = growth rescue, hits mostly activators | AID 485353 | S. cerevisiae expressing SARS-CoV PLpro, growth rescue | 330,000 tested, 0.19% active; note: potency is the fitted concentration of half-maximal effect; 0% is about no effect; nearly all actives have a fitted effect of over 55% in size
NS1 inh: inhibitors of influenza NS1 protein function. Potency, µM (highest dose often 46.1 µM), for the others: at the top dose activity, positive = more growth. 270,000 tested, 0.4% active. AID 2326; note: potency is the fitted concentration of half-maximal effect; actives are rising curves; nearly all actives have a fitted effect of over 50% in size
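S. cerevisiae expressing influenza A NS1, grown in glucose, washed, then diluted 1:100 into pH 6.0 -URA galactose medium with 23 nl compound. Growth recovery read as OD600; NS1-free strain serves as control.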
Pf growth 48h: P. falciparum growth inhibition at 48 hours (one generation); P. falciparum luciferase growth in erythrocytes, 48 h; Potency, µM (top dose mostly 28.7 µM), inactives show at the top dose activity change, negative = inhibition, most hits filed as inhibitors; 310,000 tested, 5.9% active; active = well fitted inhibition curve with a large enough effect; inconclusive = small, poorly fitted or top-dose-only effect, or another doubt; inactive = no such curve, though single readings can be large or run the other way; note: potency is the fitted concentration of half-maximal effect; % is set by controls: 0 for no effect and ±100 for the full control effect
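Luciferase-expressing P. falciparum in infected erythrocytes (2% hematocrit, 0.1% parasitemia final) in RPMI 1640/0.5% Albumax were exposed to compound for 48 hours at 37 C, 5% CO2; growth read as luminescence.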
SARS PLpro yeast-2: Rescues yeast growth by inhibiting SARS-CoV PLpro; calls only; yeast expressing SARS-CoV PLpro, growth phenotype rescue; 1,000 tested, 19% active; shares compounds with SARS PLpro yeast-1; call rule not given here
Active calls of the source: *; i = inactive; ? = inconclusive; . = no result shown; + = active, no number; [ ] = another dose, or the depositor's remark. Compounds with a hit are over-represented: about 9.5% of the library has one in this group of screens. Unless noted, calls come from the whole dose curve.

SMILES	RE007 growth inh	Pf growth 96h	SARS PLpro yeast-1	NS1 inh	Pf growth 48h	SARS PLpro yeast-2
CCCN(CCC)C(=O)Nc1cc(Cl)ccc1OC	-19%	?	0%	-7%	-29%	.
CC(C)(C)C(=O)NC1CCN(C(=O)N2CCCC2)CC1	2%	?	9%	-1%	6%	.
O=C1NC[C@@H](CCCCN2C[C@H](Cc3ccc(O)cc3)N(CCc3ccc(O)cc3)C(=O)C2=O)N(CCc2ccc(O)cc2)C1=O	-6%	.	.	.	.	.
O=C(COc1ccccc1)NCc1nnc2c3ccccc3c(-c3ccccc3)nn12	5%	?	.	4%	?	i
C=CCC(NCc1ccco1)c1ccc(OC)c(OC)c1 (stereo not drawn)	-5%	44%	-3%	8%	.	.
Cc1sc(NC(=O)c2ccco2)c(C(Nc2ccccn2)c2ccccc2)c1C (stereo not drawn)	2%	?	-30%	5%	?	.
CCCCOC(=O)C[N+](C)(C)CCOC1CC2CCC1(C)C2(C)C (stereo not drawn)	7%	?	.	1%	1.5µM*	i
CCN(CC)c1c(C)nc2ccc(C(=O)N3CCN(C(=O)c4ccco4)CC3)cn12	3%[18.4 µM]	.	.	.	.	.
Cc1ccccc1C(=O)Nc1cccc(C(=O)N/N=C/c2cc(Cl)cc([N+](=O)[O-])c2O)c1	-1%	21%	7.9µM*	.	60%	?
COc1ccc(-n2c(=S)[nH]c3cc(C(=O)N4CCN(c5ccccc5)CC4)ccc3c2=O)c(OC)c1	-3%	?	-4%	7%	3%	.
CCOC(=O)/C=c1/s/c(=C/c2ccccc2OC)c(=O)n1CC(=O)N1CCOCC1	16%	.	.	.	.	.
COc1ccc(Cc2nnc(SC(C)C(=O)Nc3ccc(F)cc3Cl)o2)cc1 (stereo not drawn)	1%	?	2%	.	1%	.
O=C(NCc1ccccc1)c1ccc(S(=O)(=O)N2CCCc3ccccc32)cc1	-3%	?	3%	13%	-29%	.
O=C(COC(=O)c1ccccc1C(=O)c1ccc(Cl)c([N+](=O)[O-])c1)NC1CCCCCC1	4%	-21%	3.5µM*	?	.	+
Cc1cc(C)c2nc(NNC(=O)c3ccc(S(=O)(=O)N4CCc5ccccc5C4)cc3)sc2c1	10%	3.7µM*	5.6µM*	?	2.3µM*	?
O=C(NN=Cc1ccc(O)cc1O)c1ccccc1NS(=O)(=O)c1cccs1	6%	.	1.1µM*	.	.	i
CC(C)NC(=S)N/N=C/c1cc(Br)ccc1O	-14%	1.7µM*	?	-8%	2.1µM*	+
CCCSc1nc(N)nc2c1ncn2C1OC(CO)C(O)C1O (stereo not drawn)	5%	.	.	.	.	.
N#Cc1nc(-c2ccc(F)cc2)oc1N1CCCC1	10%	0.29µM*	?	7%	42%	i
COc1cc(C(=O)N2CCN(c3cccc(C(F)(F)F)c3)CC2)ccc1OCC(=O)N1CCOCC1	2%	.	.	.	.	.
Cc1cc(C(=O)N/N=C/c2cc([N+](=O)[O-])ccc2O)c2ccccc2n1	1%	?	3.2µM*	5%	9.3µM*	i
O=C(O)c1cccc(NC(=S)N/N=C/c2ccccn2)c1	5%	?	5µM*	.	149%	+
COc1cc(C(=O)NC(=S)NNC(=O)c2cnccn2)cc(OC)c1OC	13%	?	?	-31%	12µM*	i
O=C(N/N=C/c1cc([N+](=O)[O-])ccc1O)c1cc(-c2ccccc2)nc2ccccc12	6%	-73%	.	7%	2.9µM*	+
Cc1cc(-n2ccnc2)n2c(nc3ccccc32)c1C#N	15%	-47%	?	5%	.	?
SMILES	RE007 growth inh	Pf growth 96h	SARS PLpro yeast-1	NS1 inh	Pf growth 48h	SARS PLpro yeast-2
O=C(N/N=C/c1ccccn1)c1ccc(Br)cc1	?	?	?	-50%	?	?
CCN(C(=O)CSc1ccc2ccccc2n1)C1CCCCC1	7%	.	-21%	.	.	.
NC(=S)N/N=C/c1ccccc1OCc1cccc(Cl)c1	2%	9.3µM*	16µM*	6%	13µM*	?
Clc1ccc(-n2cc(-c3ccc(Br)cc3)[n+]3c2CCCCC3)cc1	4%	?	-1%	-3%	?	.
C[C@@H]1CN([C@H](C)CO)C(=O)c2c(c3ccccc3n2C)-c2ccccc2CO[C@H]1CN(C)C(=O)NC1CCCCC1	0%	.	.	.	.	.
O=C1N(CCCl)c2ccc(Br)cc2C12OCCO2	-7%	?	-1%	-9%	-5%	.
N#CCOc1coc(CN2CCN(c3ccccc3)CC2)cc1=O	15%	-17%	-2%	-2%	10%	.
COc1ccc(C=C(C#N)C(=O)c2ccccc2)cc1	-6%	.	.	.	.	.
COc1cc(C(=O)NC(CCSC)C(=O)Nc2ccc(N3CCOCC3)cc2)cc(OC)c1OC (stereo not drawn)	5%	.	.	.	.	.
Cc1cc(C(=O)N/N=C/c2cc(Br)cc([N+](=O)[O-])c2O)c2ccccc2n1	8%	-16%	1.8µM*	-40%	5%	i
CCn1c2ccccc2c2n[nH]c(=S)nc21	38%	-1%	-4%	4%	13%[0.00184 µM]	.
Cc1cccc(C(=O)NC2CCN(C(=O)NCc3ccccc3)CC2)c1	-2%	229%	1%	7%	-11%	.
COc1cc(OC)cc(-c2c(C#Cc3ccsc3)c3cc(-c4ccc5[nH]ccc5c4)ccc3n2C)c1	13%	?	0%	.	?	.
CC1Sc2ccc(S(=O)(=O)N3CCN(c4ccccc4)CC3)cc2NC1=O (stereo not drawn)	-10%	?	5%	20%	-10%	.
Cc1ccc(NS(=O)(=O)c2coc(C(N)=O)c2)cc1F	10%	41%	3%	1%	6%	.
C=CCn1c(O)c(C(C)=NC(C)c2ccccc2)c(=O)[nH]c1=O (stereo not drawn)	3%	-5%	-1%	-4%	-1%	.
CCNC(=S)N/N=C/c1cccs1	9%	4.7µM*	?	2%	.	+
CC(/C=N/Nc1nc(C)cc(C)n1)=C\c1ccc(C(C)C)cc1	-22%	?	11µM*	8%	10µM*	+
COc1ccccc1NS(=O)(=O)c1c(C)[nH]c(C)c1C(=O)N1CCCC1	-3%	-18%	3%	3%	10%	.
CC1(C)Cc2c(cnn2-c2ccc(F)cc2)C(NC(=O)CCn2cncn2)C1 (stereo not drawn)	13%	?	1%	9%	-2%	.
Nc1nc(SCC(=O)OCc2ccccc2)[nH]c(=O)c1NC(=O)c1ccco1	-8%	1%	?	-27%	10%	i
COc1ccccc1OCCCCNCCO	-22%	.	-1%	?	-3%	.
S=C(NCCc1ccccc1)Nc1ccccn1	-19%	?	5.6µM*	-2%	50%	+
